From article PMC7862700, “An all-to-all approach to the identification of sequence-specific readers for epigenetic DNA modifications on cytosine”

Columns and labels:
Assay in all cases: DAPPL (digital affinity profiling via proximity ligation, sequencing); 10 mM Tris-HCl pH 7.5, 50 mM NaCl, 1 mM DTT, 4% glycerol, room temperature, 30 min; GST-TFs on glutathione beads, 16-mer random dsDNA library, 0.1% formaldehyde crosslink after washing; high values mean tight binding
Details in all cases: protein: recombinant; tags: N-terminal GST; dsDNA, one strand shown
ELK1 = biological target: T1, ELK1 (Homo sapiens, UniProt P19419 1-428)
T1 sequence: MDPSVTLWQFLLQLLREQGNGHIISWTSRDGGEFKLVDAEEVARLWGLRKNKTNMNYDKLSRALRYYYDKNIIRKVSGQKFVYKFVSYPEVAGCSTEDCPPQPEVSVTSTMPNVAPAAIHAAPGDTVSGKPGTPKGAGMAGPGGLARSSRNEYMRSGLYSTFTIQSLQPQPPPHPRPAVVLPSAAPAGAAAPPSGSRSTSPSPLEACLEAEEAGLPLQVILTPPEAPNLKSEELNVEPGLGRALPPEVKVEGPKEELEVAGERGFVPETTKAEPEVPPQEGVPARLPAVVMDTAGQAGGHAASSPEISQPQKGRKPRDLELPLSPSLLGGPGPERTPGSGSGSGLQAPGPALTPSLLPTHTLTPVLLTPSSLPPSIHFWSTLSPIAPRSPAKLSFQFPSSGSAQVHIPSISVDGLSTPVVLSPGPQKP
In short: (§1)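 Pools were built from human transcription factors expressed in yeast as GST fusions, captured on glutathione beads and DNA-barcoded, along with a tag-only sample. Incubation with 200 nmole of a 16-mer random double-stranded DNA library lasted 30 min at room temperature in Tris/NaCl/DTT/glycerol buffer, and was followed by washing, 0.1% formaldehyde crosslinking, proximity ligation, PCR amplification and Illumina NextSeq500 sequencing. Binding signal is the quotient of each hexamer's read frequency for a factor and its frequency for the tag-only sample.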

GABPA = biological target: T2, GABPA (Homo sapiens, UniProt Q06546 1-454)
T2 sequence: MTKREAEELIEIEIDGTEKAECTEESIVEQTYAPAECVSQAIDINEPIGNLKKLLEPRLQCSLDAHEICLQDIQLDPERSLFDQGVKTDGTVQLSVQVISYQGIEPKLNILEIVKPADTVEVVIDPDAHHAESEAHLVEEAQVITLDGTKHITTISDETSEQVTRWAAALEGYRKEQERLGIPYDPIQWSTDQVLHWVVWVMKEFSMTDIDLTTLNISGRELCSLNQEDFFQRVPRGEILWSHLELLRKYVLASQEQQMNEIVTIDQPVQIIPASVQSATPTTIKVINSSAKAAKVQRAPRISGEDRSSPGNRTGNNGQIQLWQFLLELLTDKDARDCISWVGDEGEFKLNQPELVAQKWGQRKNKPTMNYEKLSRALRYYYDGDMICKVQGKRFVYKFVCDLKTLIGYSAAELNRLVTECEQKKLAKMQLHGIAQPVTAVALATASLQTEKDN
In short: as §1

ERG = biological target: T3, ERG (Homo sapiens, UniProt P11308 1-479)
T3 sequence: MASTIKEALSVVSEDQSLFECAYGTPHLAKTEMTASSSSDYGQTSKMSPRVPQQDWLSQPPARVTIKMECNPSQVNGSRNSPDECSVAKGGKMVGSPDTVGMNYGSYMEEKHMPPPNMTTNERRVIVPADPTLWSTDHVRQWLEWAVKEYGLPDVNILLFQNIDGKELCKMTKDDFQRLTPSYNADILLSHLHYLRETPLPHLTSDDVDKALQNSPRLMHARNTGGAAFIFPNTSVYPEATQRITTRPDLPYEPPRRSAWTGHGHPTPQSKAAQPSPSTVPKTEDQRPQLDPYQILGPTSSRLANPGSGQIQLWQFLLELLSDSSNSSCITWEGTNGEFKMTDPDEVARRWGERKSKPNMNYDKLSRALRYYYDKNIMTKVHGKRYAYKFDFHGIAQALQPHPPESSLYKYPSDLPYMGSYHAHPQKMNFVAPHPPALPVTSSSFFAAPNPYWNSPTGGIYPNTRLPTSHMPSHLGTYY
In short: as §1

ELF1 = ELF1 (Homo sapiens, UniProt P32519 1-619)
In short: as §1

EHF = biological target: T4, EHF (Homo sapiens, UniProt Q9NZC4 1-300)
T4 sequence: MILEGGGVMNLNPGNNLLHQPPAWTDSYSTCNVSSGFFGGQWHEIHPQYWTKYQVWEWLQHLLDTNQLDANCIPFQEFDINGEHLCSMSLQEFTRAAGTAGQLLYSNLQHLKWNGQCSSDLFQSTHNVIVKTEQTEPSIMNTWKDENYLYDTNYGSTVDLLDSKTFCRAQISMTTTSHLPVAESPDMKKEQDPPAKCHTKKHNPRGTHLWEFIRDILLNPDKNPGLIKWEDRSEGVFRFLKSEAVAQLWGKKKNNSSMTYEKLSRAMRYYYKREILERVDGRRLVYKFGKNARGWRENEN
In short: as §1

SPIB = SPIB (Homo sapiens, UniProt Q01892 1-262)
In short: as §1

FEV = biological target: T5, FEV (Homo sapiens, UniProt Q99581 1-238)
T5 sequence: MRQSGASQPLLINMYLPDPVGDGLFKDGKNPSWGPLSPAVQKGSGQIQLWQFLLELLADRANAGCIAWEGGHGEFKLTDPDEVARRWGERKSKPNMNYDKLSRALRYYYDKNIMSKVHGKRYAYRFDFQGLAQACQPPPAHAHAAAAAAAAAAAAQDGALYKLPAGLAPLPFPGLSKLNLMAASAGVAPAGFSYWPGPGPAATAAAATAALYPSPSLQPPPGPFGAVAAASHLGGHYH
In short: as §1

ETV5 = ETV5 (Homo sapiens, UniProt P41161 1-510)
In short: as §1

ELF4 = ELF4 (Homo sapiens, UniProt Q99607 1-663)
In short: as §1

ELK4 = biological target: T6, ELK4 (Homo sapiens, UniProt P28324-2 1-405)
T6 sequence: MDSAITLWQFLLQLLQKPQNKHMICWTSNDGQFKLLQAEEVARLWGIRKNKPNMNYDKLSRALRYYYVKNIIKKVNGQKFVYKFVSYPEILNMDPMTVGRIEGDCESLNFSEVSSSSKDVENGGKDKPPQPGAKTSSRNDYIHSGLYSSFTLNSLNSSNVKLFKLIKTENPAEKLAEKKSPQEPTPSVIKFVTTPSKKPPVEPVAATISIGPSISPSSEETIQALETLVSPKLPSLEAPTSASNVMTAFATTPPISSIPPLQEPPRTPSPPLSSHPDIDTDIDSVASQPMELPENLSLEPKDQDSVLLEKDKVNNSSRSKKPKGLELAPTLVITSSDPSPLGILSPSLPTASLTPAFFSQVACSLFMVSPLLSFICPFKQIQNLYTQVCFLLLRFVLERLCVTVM
In short: as §1

ETV2 = biological target: T7, ETV2 (Homo sapiens, UniProt O00321 1-342)
T7 sequence: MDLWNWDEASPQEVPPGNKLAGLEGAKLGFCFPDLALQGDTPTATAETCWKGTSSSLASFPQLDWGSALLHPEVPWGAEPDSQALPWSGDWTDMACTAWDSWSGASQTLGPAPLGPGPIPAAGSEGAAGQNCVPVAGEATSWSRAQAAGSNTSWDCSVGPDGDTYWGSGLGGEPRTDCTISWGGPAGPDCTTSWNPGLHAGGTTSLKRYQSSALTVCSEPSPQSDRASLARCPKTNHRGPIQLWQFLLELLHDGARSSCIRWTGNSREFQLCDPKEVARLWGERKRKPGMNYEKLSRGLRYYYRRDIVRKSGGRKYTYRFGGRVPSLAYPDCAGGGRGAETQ
In short: as §1

ELF3 = biological target: T8, ELF3 (Homo sapiens, UniProt P78545 1-371)
T8 sequence: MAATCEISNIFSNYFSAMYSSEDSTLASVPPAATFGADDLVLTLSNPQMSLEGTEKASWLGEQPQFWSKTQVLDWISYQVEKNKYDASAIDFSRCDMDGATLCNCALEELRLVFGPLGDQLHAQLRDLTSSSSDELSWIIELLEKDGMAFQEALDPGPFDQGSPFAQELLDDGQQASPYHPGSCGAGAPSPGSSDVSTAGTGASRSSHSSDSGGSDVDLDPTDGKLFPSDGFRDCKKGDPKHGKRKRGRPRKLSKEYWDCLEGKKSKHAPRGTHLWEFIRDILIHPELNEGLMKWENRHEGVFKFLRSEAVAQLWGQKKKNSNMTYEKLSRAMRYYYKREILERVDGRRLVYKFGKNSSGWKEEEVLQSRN
In short: as §1

ERF = biological target: T9, ERF (Homo sapiens, UniProt P50548 1-548)
T9 sequence: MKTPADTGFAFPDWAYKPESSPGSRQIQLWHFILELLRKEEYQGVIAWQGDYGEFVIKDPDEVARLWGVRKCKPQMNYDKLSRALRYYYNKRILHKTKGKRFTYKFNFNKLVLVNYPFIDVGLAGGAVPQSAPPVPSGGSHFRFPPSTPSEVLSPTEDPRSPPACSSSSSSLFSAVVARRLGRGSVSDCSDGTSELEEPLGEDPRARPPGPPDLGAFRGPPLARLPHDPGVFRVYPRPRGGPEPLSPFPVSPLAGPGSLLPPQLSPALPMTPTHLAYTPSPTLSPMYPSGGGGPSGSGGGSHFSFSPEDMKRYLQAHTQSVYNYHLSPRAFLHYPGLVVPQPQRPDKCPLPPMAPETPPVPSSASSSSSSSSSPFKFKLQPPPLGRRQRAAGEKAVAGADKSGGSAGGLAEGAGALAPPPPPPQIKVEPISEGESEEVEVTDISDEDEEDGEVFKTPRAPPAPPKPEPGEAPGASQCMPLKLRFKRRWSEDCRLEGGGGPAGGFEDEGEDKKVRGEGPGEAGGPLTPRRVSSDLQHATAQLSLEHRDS
In short: as §1

ETV3L = biological target: T10, ETV3L (Homo sapiens, UniProt Q6ZN32 1-361)
T10 sequence: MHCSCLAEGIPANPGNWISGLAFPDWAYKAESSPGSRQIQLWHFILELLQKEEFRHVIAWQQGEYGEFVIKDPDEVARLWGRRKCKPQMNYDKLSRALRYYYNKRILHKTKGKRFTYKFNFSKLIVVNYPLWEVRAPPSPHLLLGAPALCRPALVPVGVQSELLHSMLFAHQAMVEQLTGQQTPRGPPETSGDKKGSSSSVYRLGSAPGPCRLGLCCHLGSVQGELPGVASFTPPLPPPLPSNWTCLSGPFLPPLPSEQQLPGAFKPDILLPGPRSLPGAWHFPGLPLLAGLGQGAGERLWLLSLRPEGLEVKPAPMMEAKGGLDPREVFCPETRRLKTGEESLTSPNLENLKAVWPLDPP
In short: as §1

ETS2 = biological target: T11, ETS2 (Homo sapiens, UniProt P15036 1-469)
T11 sequence: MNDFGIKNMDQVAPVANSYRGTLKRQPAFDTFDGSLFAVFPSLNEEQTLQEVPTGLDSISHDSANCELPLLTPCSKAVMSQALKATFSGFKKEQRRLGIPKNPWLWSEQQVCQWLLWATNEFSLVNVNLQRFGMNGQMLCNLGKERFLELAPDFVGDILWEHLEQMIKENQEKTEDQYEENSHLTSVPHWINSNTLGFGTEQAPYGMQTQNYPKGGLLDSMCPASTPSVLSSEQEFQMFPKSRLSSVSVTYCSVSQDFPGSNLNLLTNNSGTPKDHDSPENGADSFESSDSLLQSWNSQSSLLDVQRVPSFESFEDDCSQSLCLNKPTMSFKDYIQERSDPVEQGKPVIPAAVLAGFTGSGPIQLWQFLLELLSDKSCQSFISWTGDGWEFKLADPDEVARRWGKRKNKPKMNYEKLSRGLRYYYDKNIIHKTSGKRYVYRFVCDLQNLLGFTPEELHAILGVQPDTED
In short: as §1

SPDEF = biological target: T12, SPDEF (Homo sapiens, UniProt O95238 1-335)
T12 sequence: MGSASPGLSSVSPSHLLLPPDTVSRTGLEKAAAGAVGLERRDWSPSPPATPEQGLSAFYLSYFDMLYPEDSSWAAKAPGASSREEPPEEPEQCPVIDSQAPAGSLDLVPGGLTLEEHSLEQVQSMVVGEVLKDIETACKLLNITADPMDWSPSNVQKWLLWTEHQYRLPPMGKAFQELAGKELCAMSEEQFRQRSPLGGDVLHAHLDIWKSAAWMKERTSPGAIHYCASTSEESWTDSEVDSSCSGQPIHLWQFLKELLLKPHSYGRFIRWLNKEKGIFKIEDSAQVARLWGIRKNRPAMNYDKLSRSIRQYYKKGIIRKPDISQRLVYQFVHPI
In short: as §1

ETV6 = ETV6 (Homo sapiens, UniProt P41212 1-452)
In short: as §1

Sequence of ETV5 (P41161 whole entry): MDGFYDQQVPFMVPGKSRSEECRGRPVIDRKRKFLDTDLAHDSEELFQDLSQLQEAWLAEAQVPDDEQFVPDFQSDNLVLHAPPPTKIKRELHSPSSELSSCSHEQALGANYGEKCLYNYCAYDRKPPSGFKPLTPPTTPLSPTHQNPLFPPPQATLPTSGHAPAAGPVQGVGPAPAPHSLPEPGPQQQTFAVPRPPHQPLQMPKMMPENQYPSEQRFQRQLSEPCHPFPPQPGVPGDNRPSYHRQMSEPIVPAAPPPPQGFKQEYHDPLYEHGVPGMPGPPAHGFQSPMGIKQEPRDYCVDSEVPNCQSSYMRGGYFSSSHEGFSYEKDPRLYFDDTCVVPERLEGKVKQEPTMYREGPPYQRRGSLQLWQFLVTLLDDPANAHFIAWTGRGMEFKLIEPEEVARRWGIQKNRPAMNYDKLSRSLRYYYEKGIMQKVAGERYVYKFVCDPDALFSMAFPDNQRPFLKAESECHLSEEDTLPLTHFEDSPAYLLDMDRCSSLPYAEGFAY
Sequence of SPIB (Q01892 whole entry): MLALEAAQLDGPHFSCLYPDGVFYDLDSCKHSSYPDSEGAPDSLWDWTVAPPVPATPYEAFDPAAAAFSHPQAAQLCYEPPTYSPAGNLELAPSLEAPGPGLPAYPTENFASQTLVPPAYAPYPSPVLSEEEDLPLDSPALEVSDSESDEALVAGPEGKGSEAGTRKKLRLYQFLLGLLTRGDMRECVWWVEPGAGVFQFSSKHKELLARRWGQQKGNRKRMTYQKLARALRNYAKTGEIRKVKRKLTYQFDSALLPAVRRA
Sequence of ELF1 (P32519 whole entry): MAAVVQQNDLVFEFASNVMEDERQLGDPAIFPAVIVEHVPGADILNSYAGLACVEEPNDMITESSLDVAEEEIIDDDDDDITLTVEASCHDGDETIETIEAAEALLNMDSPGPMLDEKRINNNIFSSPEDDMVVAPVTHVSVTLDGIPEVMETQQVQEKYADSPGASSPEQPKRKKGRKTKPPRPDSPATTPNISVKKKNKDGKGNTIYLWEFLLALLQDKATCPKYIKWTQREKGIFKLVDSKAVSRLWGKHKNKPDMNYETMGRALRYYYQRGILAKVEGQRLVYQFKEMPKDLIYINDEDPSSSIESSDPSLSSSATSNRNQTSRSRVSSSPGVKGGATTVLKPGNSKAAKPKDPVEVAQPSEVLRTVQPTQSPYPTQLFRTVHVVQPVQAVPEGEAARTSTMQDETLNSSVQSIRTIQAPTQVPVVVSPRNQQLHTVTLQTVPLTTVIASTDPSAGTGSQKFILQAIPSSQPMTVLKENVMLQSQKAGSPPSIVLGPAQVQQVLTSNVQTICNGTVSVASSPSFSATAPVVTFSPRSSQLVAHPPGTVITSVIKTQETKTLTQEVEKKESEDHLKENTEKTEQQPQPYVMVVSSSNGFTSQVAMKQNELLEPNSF
Sequence of ELF4 (Q99607 whole entry): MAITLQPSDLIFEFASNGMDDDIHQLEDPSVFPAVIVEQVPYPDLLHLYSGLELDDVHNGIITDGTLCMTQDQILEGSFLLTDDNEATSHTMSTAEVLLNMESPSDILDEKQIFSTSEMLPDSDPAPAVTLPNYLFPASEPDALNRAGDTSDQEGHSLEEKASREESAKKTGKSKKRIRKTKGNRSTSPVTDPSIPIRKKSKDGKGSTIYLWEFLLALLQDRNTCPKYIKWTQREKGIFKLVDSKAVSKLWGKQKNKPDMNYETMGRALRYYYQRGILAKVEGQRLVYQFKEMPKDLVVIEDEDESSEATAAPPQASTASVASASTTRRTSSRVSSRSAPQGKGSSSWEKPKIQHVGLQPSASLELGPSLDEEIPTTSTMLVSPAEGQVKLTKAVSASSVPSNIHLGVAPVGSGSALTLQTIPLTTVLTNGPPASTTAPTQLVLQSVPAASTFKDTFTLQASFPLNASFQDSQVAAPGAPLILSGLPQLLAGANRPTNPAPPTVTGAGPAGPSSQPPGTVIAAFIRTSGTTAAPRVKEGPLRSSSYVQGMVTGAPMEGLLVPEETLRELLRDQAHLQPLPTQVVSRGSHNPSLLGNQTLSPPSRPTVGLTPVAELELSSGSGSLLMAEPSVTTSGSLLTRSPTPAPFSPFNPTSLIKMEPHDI
Sequence of ETV6 (P41212 whole entry): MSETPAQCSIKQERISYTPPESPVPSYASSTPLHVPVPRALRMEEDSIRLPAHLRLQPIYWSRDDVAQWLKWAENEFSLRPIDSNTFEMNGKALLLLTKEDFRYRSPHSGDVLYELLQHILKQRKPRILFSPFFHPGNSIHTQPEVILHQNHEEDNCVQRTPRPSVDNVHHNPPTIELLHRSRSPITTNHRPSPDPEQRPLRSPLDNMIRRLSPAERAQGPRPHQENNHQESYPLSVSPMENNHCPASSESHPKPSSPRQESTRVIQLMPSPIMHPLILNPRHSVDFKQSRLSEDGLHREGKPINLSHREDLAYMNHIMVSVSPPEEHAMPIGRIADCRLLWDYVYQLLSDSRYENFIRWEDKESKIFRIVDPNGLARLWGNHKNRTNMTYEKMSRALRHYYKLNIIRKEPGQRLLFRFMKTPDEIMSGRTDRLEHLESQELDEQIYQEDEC

**Q.** With GCCCAA as the sequence, how does the binding signal (ELK1) read?
**A.** Its binding signal is 1.08 fold enrichment (6-mer frequency, TF over GST control).

**Q.** What about the binding signal (GABPA) of the same sequence?
**A.** The binding signal was 1.14 fold enrichment (6-mer frequency, TF over GST control).

**Q.** What about the binding signal (ERG) of the same sequence?
**A.** The binding signal was 1.06 fold enrichment (6-mer frequency, TF over GST control).

**Q.** And the binding signal (ELF1)?
**A.** Its binding signal is 1.09 fold enrichment (6-mer frequency, TF over GST control).

**Q.** And the binding signal (EHF)?
**A.** The binding signal was 1 fold enrichment (6-mer frequency, TF over GST control).

**Q.** And the binding signal (SPIB)?
**A.** Its binding signal is 1.06 fold enrichment (6-mer frequency, TF over GST control).

**Q.** And the binding signal (FEV)?
**A.** The binding signal was 1.11 fold enrichment (6-mer frequency, TF over GST control).

**Q.** What about the binding signal (ETV5) of the same sequence?
**A.** The binding signal was 1.1 fold enrichment (6-mer frequency, TF over GST control).

**Q.** What about the binding signal (ELF4) of the same sequence?
**A.** The binding signal was 1.12 fold enrichment (6-mer frequency, TF over GST control).

**Q.** And the binding signal (ELK4)?
**A.** The binding signal was 1.07 fold enrichment (6-mer frequency, TF over GST control).

**Q.** What about the binding signal (ETV2) of the same sequence?
**A.** The binding signal was 1.24 fold enrichment (6-mer frequency, TF over GST control).

**Q.** And the binding signal (ELF3)?
**A.** Its binding signal is 1.05 fold enrichment (6-mer frequency, TF over GST control).

**Q.** What about the binding signal (ERF) of the same sequence?
**A.** The binding signal was 1.08 fold enrichment (6-mer frequency, TF over GST control).

**Q.** What about the binding signal (ETV3L) of the same sequence?
**A.** Its binding signal is 1.04 fold enrichment (6-mer frequency, TF over GST control).

**Q.** And the binding signal (ETS2)?
**A.** Its binding signal is 1.09 fold enrichment (6-mer frequency, TF over GST control).

**Q.** And the binding signal (SPDEF)?
**A.** The binding signal was 1.08 fold enrichment (6-mer frequency, TF over GST control).

**Q.** What about the binding signal (ETV6) of the same sequence?
**A.** Its binding signal is 1.02 fold enrichment (6-mer frequency, TF over GST control).
